Experimental data published in ChEMBL document CHEMBL3433997, “St. Jude Leishmania screening dataset” (2016).

Assays:
Assay type in all cases: functional
[1] = molecular target: Solute carrier family 2, facilitated glucose transporter member 1 (Homo sapiens) (UniProt P11166); assay: ST_JUDE_LEISH: Cytotoxicity at 2uM final concentration against transgenic Leishmania Mexicana promastigotes LmGLUT1 that are glucose transport deficient and complemented with the human glucose transporter GLUT1. Activity is measured by DNA content using SYBR green in vitro
Chain of Solute carrier family 2, facilitated glucose transporter member 1 (Homo sapiens) (P11166 whole entry): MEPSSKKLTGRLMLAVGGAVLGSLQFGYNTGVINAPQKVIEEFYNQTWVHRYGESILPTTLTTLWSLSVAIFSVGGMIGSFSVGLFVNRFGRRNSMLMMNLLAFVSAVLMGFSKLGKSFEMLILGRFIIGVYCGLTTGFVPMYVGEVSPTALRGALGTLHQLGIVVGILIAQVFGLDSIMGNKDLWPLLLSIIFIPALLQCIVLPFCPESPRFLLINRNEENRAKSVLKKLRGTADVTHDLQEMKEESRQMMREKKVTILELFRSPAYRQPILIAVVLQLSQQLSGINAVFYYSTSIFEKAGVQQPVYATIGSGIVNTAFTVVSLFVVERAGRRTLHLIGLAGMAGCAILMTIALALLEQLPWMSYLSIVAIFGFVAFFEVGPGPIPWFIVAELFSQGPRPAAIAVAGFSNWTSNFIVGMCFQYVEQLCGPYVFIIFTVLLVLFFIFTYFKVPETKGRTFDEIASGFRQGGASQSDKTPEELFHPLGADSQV

[2] = molecular target: Hexose transporter 1 (Plasmodium falciparum) (UniProt O97467); assay: ST_JUDE_LEISH: Cytotoxicity at 2uM final concentration against transgenic Leishmania Mexicana promastigotes LmPfHT that are glucose transport deficient and complemented with the Plasmodium falciparum hexose transporter. Activity is measured by DNA content using SYBR green in vitro
[3] = molecular target: Glucose transporter (Leishmania mexicana) (UniProt O61059); assay: ST_JUDE_LEISH: Cytotoxicity at 2uM final concentration against transgenic Leishmania Mexicana promastigotes LmGT2 that are glucose transport deficient and complemented with the L. Mexicana glucose transporter 2. Activity is measured by DNA content using SYBR green in vitro

| SMILES | inhibition [1] | inhibition [2] | inhibition [3] |
| --- | --- | --- | --- |
| COCCNCc1ccc(-c2cccc(CNC3CCN(Cc4ccccc4)CC3)c2)cc1 | 4% | 3.16% | 4.77% |
| Cc1cc(=NN=CC=Cc2ccccc2)c2cc(F)ccc2[nH]1 | 0.37% | 0.85% | 0.04% |
| CCOc1cc(C)ccc1N1CCN(CCCCNC(=O)c2ccc(NC(=O)c3ccc(Cl)cc3)cc2)CC1 | 0.02% | -2.19% | -0.2% |
| CC[C@H](C)CNC(=O)c1ccnc(-c2cccc(CN(C)C3CCN(C)CC3)c2)c1 | 1.42% | 2.4% | 2.59% |
| c1cc(CNC2Cc3ccc(-c4cccs4)cc3C2)cc(-n2ccnc2)c1 (centres undefined) | 3.39% | 0.43% | 1.86% |
| O=C(NCCCCN1CCC(c2cccc3ccccc23)CC1)c1ccc(NC(=O)c2ccc(Cl)cc2)cc1 | 1.07% | 0.25% | 0.68% |
| c1cc(-c2cc3ccc(C4=NCCN4)cc3[nH]2)ccc1C1=NCCN1 | 1.68% | 2.57% | 0.39% |
| Fc1ccc2[nH]c(-c3cccc(-c4ccc(CNCc5cnn(-c6ccccc6)n5)cc4)c3)nc2c1 | 0.4% | 1.9% | 0.03% |
| CC(C)(C)c1ccc(CN2CCC(CNC(=O)c3cc(-c4ccccc4)nc4ccccc34)CC2)cc1 | -2.07% | 0.33% | -1.73% |
| O=C(c1ccc([N+](=O)[O-])o1)N1CCN(c2nc3c(F)cc(F)cc3s2)CC1 | 21% | 6.03% | 7.31% |
| CC(C)Cc1cnc2nc(N)nc(N)c2c1 | 1.42% | 2.76% | 1.4% |
| CC(C)c1ccc(NC(=O)N2CCc3ccc(OCCN(C(C)C)C(C)C)cc32)c(Br)c1 | -3.12% | 0.76% | 1.63% |
| CCc1nc(N)nc(N)c1-c1ccc(C(C)C)cc1 | 2.65% | 2.31% | 2.86% |
| Cc1cc(=NN=Cc2cccc(Cl)c2)c2cc(F)ccc2[nH]1 | 5.23% | 5.15% | 4.84% |
| O=C(Nc1ccc(Br)cc1)N(CCN1CCOCC1)CC(O)COCc1ccc(Cl)c(Cl)c1 (centres undefined) | 2.07% | 1.38% | -5.49% |
| COc1ccc(CNCc2ccc(-c3ccc(-c4nc5ccccc5[nH]4)cc3)cc2)cc1 | 17.8% | 14.9% | 10.5% |
| O=C(/C=C/c1ccc(Cl)c(Cl)c1)NCCCCCN1CCC(CCCNC(=O)Nc2ccc(C(F)(F)F)cc2)CC1 | -1.43% | -2.93% | -1.92% |
| O=C(Nc1ccc(OC2CCN(Cc3ccccc3)C2)c(Cl)c1)c1ccco1 (centres undefined) | 5.7% | 6.46% | 4.97% |
| CN(C)CCn1c(=N)n(CC(O)c2ccc(Cl)c(Cl)c2)c2ccccc21 (centres undefined) | 6.31% | 4.53% | 5.49% |
| CCCC(C)NC(=O)[C@H](Cc1ccccc1)NC(=O)c1ccc(O)c(-c2ccc(OC)cc2)c1 (some centres undefined) | 4.38% | 3.09% | 3.9% |
| CCC(NC[C@@H](O)[C@H](Cc1ccccc1)NC(=O)c1cc(C2CCCC2)cc(N2CCCC2=O)c1)c1cccc(Cl)c1 (some centres undefined) | 2.16% | 2.04% | 4.65% |
| CC(=O)Oc1c(C(=O)C2CCC(C(C)(C)C)CC2)c(OC(C)=O)c2ccccc2c1OC(C)=O (centres undefined) | 8.82% | 11.5% | 7.73% |
| O=C(Nc1ccc(-c2cccc(-c3nc4ccccc4[nH]3)c2)cc1)NC1CC1c1ccccc1 (centres undefined) | 1.87% | 1.77% | -0.17% |
| O=c1c2ccc(Sc3ccccn3)cc2n(-c2ccccc2)c2cc(Sc3ccccn3)ccc12 | 1.05% | 0.77% | 2.64% |
| CC(C)CCNc1nc(NCCCc2ccccc2)c2cc(O)ccc2n1 | 24.8% | 18.8% | 8.25% |

| SMILES | inhibition [1] | inhibition [2] | inhibition [3] |
| --- | --- | --- | --- |
| COc1ccc(CN2CCN(CCCCNC(=O)c3ccc(NC(=O)c4ccc(Cl)cc4)cc3)CC2)c(OC)c1 | 6.23% | 4.9% | 6.03% |
| CSC1=NC(=Nc2c(C)cccc2C)C2(CCCCC2)N1c1ccccc1Cl | -1.1% | -1.21% | -2.07% |
| CN(C)C(=O)CC(=O)NCc1cccc(Cl)c1 | 6.99% | 6.27% | 7.23% |
| Cc1cccc2nc(-c3ccc(-c4ccc(CNCc5ccccc5)cc4)cc3)[nH]c12 | 3.54% | 3.32% | 4.35% |
| Cc1sc2nc(CN3CCCC3)nc(-n3c(NCCO)nc4ccccc43)c2c1C | 4.18% | 5.54% | 5.9% |
| COc1ccc(C2CCN(CCCNC(=O)c3ccc(NC(=O)c4ccc(Cl)cc4)cc3)CC2)c(OC)c1 | 3.85% | 4.23% | 3.54% |
| CC(=O)Nc1nc(C(=O)Nc2cccc(-c3cccc(-c4nc5cccc(C)c5[nH]4)c3)c2)cs1 | 6.67% | 1.89% | 14.6% |
| CC[C@H](C)CNC(=O)c1cncc(-c2ccc(CN3CCC(N4CCCC4)CC3)cc2)c1 | 0.53% | 0.26% | 1.05% |
| O=C(Nc1ccc(OC2CCN(Cc3ccc(F)cc3)C2)c(Cl)c1)c1cccs1 (centres undefined) | 2.66% | 2.25% | 0.55% |
| O=C(NCCc1ccccc1)N(Cc1ccccc1-c1cccc(CNC2CCCC2)c1)C1CCN(Cc2ccccc2)CC1 | 8.2% | 4.49% | 6.22% |
| CCN(CCCN1CCCCC1)c1cc(C)nc(Nc2ccc3c(c2)CCC3)n1 | -1.26% | 1.07% | 0.58% |
| Cc1cc(N2CCOCC2)nc(Nc2ccc(NC(=O)c3cccc4ccccc34)cc2)n1 | 7.25% | 8.47% | 5.87% |
| COc1cc(CCNC(=O)Cc2ccc3ccccc3c2)ccc1OCc1ccccc1 | 1.9% | 1.88% | 0.92% |
| O=C(NCCCCCN1CCC(c2c[nH]c3ccccc23)CC1)Nc1cccc(Cl)c1 | 2.7% | 0.53% | 0.16% |
| COc1cccc(CN2CCCN(Cc3cccc(NC(=O)c4ccc(-c5ccccc5)cc4)c3)CC2)c1 | 0.95% | 0.27% | -6.64% |
| CN1CCC(NCc2cccc(-c3ccc(S(=O)(=O)NCCN4CCCC4)c(F)c3)c2)CC1 | -1.49% | -0.62% | -0.34% |
| O=C(Cc1c[nH]cn1)Nc1ccc(-c2ccc(-c3nc4cc(F)ccc4[nH]3)cc2)cc1 | 1.05% | 0.28% | -0.48% |
| CC(CN1CCN(C)CC1)C(=O)Nc1cccc(-c2ccc(-c3nc4cc(C(F)(F)F)ccc4[nH]3)cc2)c1 (centres undefined) | 5.29% | 4.14% | 5.41% |
| CN(C)CC1CCCN1Cc1ccccc1-c1cnn(C)c(=O)c1Oc1ccccc1F (centres undefined) | 2.45% | 1.75% | 0.1% |
| O=C(NC1CCCCC1)N(Cc1cccc(-c2cccc(CNC3CCCC3)c2)c1)C1CCN(Cc2ccccc2)CC1 | 8.95% | 6.23% | 7.71% |
| COc1ccc2c(=NN=Cc3ccc(F)cc3)cc(C)[nH]c2c1 | 12.2% | 11% | 11.6% |
| O=C(NCc1cccc(F)c1)Nc1cccc(-c2cccc(-c3nc4ccccc4[nH]3)c2)c1 | 7.33% | 5.52% | 7.79% |
| CC(=O)Oc1cc(OCc2ccccc2)c(OC(C)=O)c(OCc2ccccc2)c1 | 6.3% | 5.31% | -0.19% |
| O=C(/C=C/c1ccc(Cl)c(Cl)c1)NCCCCCN1CCC(c2cn[nH]c2-c2ccccc2)CC1 | 4.33% | 3.45% | 1.87% |
| COc1cc2c(=O)c(Cc3ccc(Cl)cc3)c(C)[nH]c2cc1F | 2.09% | 3.31% | 0.73% |

| SMILES | inhibition [1] | inhibition [2] | inhibition [3] |
| --- | --- | --- | --- |
| CO/C(=C\C=C\c1cc2cc(Cl)c(Cl)cc2[nH]1)C(=O)NC1CCN(CCOc2ccccc2)CC1 | 8.51% | 7.84% | 0.9% |
| N=c1ccn(CC(=NO)c2ccc(Cl)c(Cl)c2)cc1 | 0.09% | 2.8% | 0.32% |
| CCCCCCN(C(=O)OCc1ccccc1)C1CCN(C(=O)OC(C)(C)C)CC1C(=O)OCC (centres undefined) | 7.92% | 6.27% | 7.27% |
| O=[N+]([O-])c1ccc(Nc2nc(N/N=C/c3cc(Cl)cc(Cl)c3O)nc(Nc3ccccc3)n2)cc1 | 2.04% | 2.61% | 2.65% |
| c1csc(-c2nc(NCC3CCCO3)ncc2-c2ccsc2)n1 (centres undefined) | 1.71% | 2.71% | 3.35% |
| COc1ccc2nccc([C@@H](O)CN3CCC(NC(=O)C(=O)c4c[nH]c5c(C)cccc45)CC3)c2c1 | 0.46% | 0.43% | 0.45% |
| Cc1cc(N)nc2ccc(-c3ccc(CN)cc3)cc12 | 9.09% | 6.77% | 4.15% |
| O=C(Nc1cccc(CN2CCCN(Cc3cccc(O)c3)CC2)c1)c1ccc(Cl)c(Cl)c1 | 13.9% | 12.1% | 13.8% |
| COc1cc(NC2=NS(=O)(=O)c3cc(Cl)ccc3N2C)cc(OC)c1OC | 6.86% | 6.41% | 7.53% |
| Cc1ccc(NC(=O)c2cc(Br)cc(N3CCC(N(C)C)CC3)c2)cc1F | 7.55% | 7.67% | 6.75% |
| Cc1nc(-c2nc(NCCc3cnccn3)ncc2-c2ccsc2)sc1C | 0.04% | 0.59% | -2.39% |
| FC(F)(F)c1cccc(CNCC2CCN(CC3CCCCC3)CC2)c1 | -0.93% | -0.13% | 0.34% |
| N=c1c2c(n(Cc3ccccc3)c3c1CCC3)CCCC2 | 26.6% | 28.1% | 7.1% |
| O=C(/C=C/c1ccc(-c2nc3ccc(Cl)cc3[nH]2)cc1)NCc1cccc(F)c1 | 4.5% | 4.66% | 4.07% |
| O=C(Cc1ccc(F)cc1)NC1CCN(c2ccnc3cc(Cl)ccc23)C1 (centres undefined) | 0.69% | 1.78% | 2.41% |
| CCOc1cc(C(=O)NC2CCN(Cc3ccccc3)CC2)ccc1-c1nc2cc(Cl)c(Cl)cc2[nH]1 | 2.82% | 5.07% | -0.27% |
| Cc1nc2ccc([N+](=O)[O-])cc2c(=O)n1OCc1ccccc1 | 2.26% | 2.03% | 2.66% |
| O=C(NCc1ccc(C(=O)NC2CCCCCC2)cc1)c1ccc(O)c(-c2ccc(Cl)c(Cl)c2)c1 | 1.17% | 1.13% | 0.44% |
| COc1cccc(NC(=O)NC2CCN(c3ccnc(Nc4ccc(F)cc4)n3)C2)c1 (centres undefined) | 0.39% | 6.07% | 3.8% |
| OCCN1CCN(c2ccc(Nc3ccnc4cc5ccccc5cc34)cc2)CC1 | 28.2% | 33.3% | 21.7% |
| Cc1ccc(NC(=O)Nc2ccc(Cl)cc2)cc1-c1cccc(C(=O)Nc2ccc(F)cc2)c1 | -1.9% | 2.5% | 5.14% |
| Cc1c(S(=O)(=O)Nc2ccc3nccc(N4CCN[C@H](C)C4)c3c2)sc2ccc(Cl)cc12 | -0.53% | 0.48% | -2.96% |
| CCNC(=O)c1ccc2c(c1)c(C)c(C)n2Cc1ccc(F)cc1 | 0.6% | -0.64% | 1.15% |
